Measured values as given in the supplement of paper PMC11732987, “Enantioselective OTUD7B fragment discovery through chemoproteomics screening and high-throughput optimisation” (Communications Chemistry, 2025).

What was measured:
Test in all cases: log2 ratio of Biotin-Ahx-Ub-VS probe labelling (fragment/DMSO); higher = less target engagement (more negative = stronger competition), active = hit call of the paper (q ≤ 0.05, log2 ratio ≤ -1)
Conditions in all cases: compound concentration: 200 uM; treatment time: 3 h
[1] = molecular target: T1, USP42 (UniProt Q9H9J4)
T1 sequence (whole entry): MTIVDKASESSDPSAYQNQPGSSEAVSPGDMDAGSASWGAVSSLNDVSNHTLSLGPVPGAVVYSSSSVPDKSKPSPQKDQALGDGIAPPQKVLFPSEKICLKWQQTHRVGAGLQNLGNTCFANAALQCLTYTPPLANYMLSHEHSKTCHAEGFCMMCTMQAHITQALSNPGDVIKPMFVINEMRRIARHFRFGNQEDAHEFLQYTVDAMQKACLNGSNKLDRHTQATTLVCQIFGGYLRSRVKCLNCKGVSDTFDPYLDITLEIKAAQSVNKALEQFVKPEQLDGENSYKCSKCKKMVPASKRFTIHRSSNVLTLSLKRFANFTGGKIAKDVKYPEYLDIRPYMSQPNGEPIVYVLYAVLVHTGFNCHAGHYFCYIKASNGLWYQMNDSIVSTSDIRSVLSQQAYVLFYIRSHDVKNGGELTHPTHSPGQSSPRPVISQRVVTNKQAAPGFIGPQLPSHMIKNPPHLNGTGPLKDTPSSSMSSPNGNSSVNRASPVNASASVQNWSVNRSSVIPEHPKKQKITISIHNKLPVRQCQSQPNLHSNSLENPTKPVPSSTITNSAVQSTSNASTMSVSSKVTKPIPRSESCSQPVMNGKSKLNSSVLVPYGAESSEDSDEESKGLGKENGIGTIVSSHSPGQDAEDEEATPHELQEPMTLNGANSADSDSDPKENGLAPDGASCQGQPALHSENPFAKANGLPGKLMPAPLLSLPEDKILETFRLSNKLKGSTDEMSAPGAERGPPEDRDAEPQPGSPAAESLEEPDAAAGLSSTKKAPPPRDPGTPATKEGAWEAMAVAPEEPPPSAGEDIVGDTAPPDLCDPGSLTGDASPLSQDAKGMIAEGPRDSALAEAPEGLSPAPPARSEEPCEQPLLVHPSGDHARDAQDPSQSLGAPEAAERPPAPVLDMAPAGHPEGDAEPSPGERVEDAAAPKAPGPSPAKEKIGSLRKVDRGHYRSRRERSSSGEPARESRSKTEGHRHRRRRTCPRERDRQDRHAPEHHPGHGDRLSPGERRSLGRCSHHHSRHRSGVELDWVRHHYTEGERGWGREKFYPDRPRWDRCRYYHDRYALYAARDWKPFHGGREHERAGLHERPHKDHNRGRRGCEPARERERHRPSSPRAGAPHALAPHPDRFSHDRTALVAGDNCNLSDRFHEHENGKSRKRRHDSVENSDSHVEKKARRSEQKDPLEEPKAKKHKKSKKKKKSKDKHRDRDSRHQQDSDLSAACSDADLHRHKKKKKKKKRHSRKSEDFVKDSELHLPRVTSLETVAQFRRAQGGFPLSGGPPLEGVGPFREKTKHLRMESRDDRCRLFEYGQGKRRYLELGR
In short: (§1)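 Each value is an average log2 ratio of fragment to vehicle, tested by unpaired t-test. The underlying Spectronaut label-free quantities were global-median-normalised, and only proteins with ≥2 unique peptides were included. Triplicate HEK293T lysate samples (495 µg) were exposed to fragment at 200 µM or vehicle for 3 h, then to Biotin-Ahx-Ub-VS at 0.5 µM final for 1 h, before NeutrAvidin enrichment of labelled DUBs, LysC and trypsin digestion, and diaPASEF LC-MS/MS.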

[2] = molecular target: USP46 (UniProt P62068)
In short: as §1

[3] = molecular target: T2, USP47 (UniProt Q96K76)
T2 sequence (whole entry): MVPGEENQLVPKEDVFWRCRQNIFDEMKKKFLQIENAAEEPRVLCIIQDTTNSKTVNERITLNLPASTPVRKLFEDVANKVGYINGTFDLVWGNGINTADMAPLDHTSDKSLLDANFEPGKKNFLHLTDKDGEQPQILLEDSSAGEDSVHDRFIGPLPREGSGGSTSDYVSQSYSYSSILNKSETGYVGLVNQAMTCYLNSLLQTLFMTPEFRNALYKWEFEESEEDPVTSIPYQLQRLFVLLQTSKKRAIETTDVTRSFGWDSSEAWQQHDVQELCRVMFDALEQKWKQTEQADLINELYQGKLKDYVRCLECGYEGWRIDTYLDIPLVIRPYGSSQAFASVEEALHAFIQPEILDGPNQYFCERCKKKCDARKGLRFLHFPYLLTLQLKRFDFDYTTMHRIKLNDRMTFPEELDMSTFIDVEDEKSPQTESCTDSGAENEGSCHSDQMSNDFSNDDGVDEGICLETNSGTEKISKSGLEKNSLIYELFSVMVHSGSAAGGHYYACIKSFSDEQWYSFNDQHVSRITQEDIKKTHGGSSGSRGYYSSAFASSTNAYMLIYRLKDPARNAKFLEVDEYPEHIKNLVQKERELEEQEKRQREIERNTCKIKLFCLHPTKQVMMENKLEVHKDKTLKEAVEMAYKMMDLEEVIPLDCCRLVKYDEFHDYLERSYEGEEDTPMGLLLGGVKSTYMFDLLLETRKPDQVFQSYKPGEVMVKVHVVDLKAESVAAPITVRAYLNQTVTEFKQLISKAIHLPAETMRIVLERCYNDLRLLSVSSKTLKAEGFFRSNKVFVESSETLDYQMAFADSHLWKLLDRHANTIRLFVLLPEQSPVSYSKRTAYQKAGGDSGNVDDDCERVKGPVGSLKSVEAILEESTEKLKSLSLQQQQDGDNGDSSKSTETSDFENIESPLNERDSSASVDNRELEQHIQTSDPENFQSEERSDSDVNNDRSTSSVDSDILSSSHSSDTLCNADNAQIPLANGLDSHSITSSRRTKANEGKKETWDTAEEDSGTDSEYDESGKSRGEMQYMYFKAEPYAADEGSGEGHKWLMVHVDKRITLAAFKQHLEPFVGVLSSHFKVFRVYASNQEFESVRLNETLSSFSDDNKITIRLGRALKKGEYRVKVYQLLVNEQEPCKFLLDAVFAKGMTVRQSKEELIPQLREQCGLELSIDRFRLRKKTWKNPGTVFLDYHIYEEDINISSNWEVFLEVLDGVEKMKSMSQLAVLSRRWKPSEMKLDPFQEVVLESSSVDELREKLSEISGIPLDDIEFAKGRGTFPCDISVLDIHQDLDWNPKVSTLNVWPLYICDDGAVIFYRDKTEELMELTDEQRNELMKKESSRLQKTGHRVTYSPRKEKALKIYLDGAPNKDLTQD
In short: as §1

[4] = molecular target: T3, USP48 (UniProt Q86UV5)
T3 sequence (whole entry): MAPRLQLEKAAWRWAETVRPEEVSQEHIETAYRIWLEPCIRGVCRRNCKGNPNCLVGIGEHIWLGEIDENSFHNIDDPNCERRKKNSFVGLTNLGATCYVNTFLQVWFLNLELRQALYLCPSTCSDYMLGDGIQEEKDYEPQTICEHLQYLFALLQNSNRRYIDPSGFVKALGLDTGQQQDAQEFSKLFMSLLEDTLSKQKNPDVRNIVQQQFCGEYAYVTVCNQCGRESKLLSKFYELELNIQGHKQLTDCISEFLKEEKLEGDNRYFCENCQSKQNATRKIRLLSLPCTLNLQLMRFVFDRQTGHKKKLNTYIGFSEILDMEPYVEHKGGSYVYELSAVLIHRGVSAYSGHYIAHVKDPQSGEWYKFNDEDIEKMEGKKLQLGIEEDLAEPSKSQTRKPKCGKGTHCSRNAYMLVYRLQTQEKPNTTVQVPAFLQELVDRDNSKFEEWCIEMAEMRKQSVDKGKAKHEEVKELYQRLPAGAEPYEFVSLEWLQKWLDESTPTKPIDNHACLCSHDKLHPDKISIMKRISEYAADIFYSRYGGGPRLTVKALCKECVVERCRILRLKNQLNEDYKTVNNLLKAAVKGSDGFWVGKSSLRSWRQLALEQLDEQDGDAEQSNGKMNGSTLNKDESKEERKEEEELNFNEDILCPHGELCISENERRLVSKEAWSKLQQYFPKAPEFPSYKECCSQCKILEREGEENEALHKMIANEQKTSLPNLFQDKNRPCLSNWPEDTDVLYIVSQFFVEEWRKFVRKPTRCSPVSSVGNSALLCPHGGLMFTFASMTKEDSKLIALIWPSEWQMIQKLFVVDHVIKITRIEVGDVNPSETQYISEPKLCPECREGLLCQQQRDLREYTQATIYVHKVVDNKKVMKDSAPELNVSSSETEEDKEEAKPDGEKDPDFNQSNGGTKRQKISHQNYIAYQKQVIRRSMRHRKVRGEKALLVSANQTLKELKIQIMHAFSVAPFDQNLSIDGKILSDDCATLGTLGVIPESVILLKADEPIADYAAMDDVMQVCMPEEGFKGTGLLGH
In short: as §1

[5] = molecular target: T4, USP5 (UniProt P45974)
T4 sequence (whole entry): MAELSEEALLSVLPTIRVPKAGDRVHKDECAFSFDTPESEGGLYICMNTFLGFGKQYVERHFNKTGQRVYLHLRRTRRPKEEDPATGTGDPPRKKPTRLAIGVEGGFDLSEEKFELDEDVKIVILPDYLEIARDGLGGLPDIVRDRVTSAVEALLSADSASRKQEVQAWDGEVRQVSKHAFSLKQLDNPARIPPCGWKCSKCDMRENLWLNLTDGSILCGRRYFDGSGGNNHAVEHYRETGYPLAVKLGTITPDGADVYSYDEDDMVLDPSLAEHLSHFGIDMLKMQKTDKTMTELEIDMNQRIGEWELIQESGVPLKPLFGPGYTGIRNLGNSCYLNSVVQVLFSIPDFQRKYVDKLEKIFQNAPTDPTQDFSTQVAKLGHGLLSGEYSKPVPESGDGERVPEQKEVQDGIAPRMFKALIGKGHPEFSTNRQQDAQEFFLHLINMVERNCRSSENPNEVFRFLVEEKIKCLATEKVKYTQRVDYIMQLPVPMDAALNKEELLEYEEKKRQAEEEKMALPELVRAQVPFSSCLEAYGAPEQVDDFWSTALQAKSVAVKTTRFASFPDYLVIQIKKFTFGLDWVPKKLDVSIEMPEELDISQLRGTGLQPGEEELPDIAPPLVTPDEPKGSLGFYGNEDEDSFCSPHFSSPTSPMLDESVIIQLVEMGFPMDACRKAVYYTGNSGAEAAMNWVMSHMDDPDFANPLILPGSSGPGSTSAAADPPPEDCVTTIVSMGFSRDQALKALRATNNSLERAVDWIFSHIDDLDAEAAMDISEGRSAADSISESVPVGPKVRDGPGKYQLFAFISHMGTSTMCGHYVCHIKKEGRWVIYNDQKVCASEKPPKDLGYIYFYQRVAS
In short: as §1

[6] = molecular target: USP54 (UniProt Q70EL1)
In short: as §1

[7] = molecular target: USP7 (UniProt Q93009)
In short: as §1

[8] = molecular target: T5, USP8 (UniProt P40818)
T5 sequence (whole entry): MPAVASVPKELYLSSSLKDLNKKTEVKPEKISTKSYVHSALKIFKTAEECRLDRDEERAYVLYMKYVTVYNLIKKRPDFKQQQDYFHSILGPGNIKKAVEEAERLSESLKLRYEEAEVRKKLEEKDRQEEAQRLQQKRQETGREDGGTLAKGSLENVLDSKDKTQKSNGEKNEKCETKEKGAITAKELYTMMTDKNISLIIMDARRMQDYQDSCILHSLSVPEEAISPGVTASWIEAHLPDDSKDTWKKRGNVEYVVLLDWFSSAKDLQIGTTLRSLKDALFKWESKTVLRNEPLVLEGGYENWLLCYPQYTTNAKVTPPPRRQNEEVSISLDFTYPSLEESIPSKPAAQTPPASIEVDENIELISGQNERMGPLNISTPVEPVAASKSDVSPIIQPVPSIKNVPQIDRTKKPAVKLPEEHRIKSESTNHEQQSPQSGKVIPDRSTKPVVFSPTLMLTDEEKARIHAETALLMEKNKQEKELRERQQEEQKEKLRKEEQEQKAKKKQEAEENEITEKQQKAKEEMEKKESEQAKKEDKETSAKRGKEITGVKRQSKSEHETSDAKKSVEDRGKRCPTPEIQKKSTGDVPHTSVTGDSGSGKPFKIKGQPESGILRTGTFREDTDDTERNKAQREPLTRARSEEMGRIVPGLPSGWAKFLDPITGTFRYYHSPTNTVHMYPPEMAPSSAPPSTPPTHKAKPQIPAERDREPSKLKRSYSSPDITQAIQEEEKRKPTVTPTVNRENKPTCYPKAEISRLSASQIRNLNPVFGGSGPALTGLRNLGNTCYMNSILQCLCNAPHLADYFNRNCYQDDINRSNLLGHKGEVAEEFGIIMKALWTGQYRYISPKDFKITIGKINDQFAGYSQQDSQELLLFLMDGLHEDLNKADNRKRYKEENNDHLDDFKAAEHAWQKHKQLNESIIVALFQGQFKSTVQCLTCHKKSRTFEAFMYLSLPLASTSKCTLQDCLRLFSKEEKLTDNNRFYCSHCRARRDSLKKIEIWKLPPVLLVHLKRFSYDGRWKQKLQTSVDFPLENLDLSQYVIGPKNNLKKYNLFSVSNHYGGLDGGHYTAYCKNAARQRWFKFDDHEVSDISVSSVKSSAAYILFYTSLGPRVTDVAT
In short: as §1

[9] = molecular target: USP9X (UniProt Q93008)
In short: as §1

[10] = molecular target: UniProt O00487
In short: as §1

Measured: log2 ratio of Biotin-Ahx-Ub-VS probe labelling

Sequence of USP46 (P62068 whole entry): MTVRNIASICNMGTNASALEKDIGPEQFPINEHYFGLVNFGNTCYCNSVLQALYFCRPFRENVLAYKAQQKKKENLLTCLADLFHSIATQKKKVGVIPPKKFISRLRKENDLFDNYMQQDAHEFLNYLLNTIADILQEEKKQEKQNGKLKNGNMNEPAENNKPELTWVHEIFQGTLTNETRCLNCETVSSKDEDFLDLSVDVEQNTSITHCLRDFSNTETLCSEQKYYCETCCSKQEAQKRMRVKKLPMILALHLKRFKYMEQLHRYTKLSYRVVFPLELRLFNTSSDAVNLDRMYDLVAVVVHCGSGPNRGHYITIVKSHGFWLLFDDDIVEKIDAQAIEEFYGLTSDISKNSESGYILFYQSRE
Sequence of UniProt O00487 (O00487 whole entry): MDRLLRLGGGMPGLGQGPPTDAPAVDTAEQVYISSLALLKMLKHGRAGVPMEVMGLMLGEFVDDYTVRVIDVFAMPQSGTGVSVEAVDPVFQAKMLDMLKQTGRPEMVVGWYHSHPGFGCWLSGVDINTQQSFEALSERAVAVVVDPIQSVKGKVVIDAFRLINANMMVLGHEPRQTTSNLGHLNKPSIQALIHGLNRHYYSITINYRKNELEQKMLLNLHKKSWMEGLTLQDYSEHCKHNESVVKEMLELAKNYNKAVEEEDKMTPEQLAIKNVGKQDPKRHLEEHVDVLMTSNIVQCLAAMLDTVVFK
Sequence of USP9X (Q93008 whole entry): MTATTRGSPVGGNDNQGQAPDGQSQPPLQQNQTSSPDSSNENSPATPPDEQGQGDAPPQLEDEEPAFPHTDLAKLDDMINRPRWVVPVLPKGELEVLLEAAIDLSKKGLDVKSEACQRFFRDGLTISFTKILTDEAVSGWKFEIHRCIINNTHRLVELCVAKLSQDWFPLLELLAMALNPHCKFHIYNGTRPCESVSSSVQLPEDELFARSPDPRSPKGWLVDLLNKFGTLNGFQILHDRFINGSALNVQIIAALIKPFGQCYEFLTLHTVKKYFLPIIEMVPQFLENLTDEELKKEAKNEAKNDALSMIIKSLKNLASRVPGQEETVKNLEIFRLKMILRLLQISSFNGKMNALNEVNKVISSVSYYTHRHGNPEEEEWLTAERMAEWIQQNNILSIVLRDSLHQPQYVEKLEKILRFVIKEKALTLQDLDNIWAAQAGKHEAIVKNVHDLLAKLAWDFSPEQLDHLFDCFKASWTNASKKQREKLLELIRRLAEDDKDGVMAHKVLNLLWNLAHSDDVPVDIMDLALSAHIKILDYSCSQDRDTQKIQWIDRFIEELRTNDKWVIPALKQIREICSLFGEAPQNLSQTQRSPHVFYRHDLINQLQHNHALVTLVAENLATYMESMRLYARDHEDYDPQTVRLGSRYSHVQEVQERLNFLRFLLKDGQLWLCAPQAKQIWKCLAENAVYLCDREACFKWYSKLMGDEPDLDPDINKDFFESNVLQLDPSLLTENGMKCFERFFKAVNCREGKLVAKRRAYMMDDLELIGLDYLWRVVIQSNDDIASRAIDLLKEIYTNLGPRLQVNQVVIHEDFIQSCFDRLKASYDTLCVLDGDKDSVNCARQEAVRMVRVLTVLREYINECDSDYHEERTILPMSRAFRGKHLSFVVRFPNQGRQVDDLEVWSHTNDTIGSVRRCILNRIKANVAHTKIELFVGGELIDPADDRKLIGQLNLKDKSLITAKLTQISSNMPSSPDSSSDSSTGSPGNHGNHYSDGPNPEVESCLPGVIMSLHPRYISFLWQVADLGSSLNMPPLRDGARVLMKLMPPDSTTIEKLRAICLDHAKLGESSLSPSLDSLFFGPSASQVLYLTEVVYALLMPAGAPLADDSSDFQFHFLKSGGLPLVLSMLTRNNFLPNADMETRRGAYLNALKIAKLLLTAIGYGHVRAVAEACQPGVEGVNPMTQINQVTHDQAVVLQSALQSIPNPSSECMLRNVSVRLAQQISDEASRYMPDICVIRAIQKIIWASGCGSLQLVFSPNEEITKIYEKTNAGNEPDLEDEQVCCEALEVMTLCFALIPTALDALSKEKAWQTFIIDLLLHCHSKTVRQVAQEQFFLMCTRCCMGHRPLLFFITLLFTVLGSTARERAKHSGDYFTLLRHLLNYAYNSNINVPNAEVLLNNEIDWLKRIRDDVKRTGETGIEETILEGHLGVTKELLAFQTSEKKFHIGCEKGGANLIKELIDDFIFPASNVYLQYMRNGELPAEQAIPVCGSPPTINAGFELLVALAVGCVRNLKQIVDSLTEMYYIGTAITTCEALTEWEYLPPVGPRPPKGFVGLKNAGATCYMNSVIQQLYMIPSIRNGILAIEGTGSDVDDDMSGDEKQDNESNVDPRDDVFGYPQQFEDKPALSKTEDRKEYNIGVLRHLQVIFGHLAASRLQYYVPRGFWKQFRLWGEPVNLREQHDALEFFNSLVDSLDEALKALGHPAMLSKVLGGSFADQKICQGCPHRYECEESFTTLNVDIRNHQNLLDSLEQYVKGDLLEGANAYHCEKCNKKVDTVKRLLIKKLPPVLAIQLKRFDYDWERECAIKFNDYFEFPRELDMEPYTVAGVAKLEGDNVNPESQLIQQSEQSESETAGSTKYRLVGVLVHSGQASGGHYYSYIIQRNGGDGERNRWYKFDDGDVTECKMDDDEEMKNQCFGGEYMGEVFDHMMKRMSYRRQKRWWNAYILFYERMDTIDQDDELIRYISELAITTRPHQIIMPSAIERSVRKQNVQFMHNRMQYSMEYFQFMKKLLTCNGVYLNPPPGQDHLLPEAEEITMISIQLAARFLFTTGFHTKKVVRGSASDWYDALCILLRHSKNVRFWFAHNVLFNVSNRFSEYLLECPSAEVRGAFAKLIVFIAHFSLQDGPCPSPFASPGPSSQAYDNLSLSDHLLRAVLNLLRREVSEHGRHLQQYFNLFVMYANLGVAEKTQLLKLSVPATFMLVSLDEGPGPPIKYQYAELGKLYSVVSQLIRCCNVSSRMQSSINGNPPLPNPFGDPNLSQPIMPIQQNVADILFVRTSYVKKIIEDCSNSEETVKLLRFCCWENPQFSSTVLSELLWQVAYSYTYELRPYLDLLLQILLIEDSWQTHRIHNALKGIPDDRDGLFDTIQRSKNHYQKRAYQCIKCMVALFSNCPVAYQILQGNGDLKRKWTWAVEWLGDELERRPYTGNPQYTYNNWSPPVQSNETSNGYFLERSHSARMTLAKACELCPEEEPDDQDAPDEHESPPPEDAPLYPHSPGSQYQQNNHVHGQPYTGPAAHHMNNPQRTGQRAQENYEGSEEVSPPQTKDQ
Sequence of USP54 (Q70EL1 whole entry): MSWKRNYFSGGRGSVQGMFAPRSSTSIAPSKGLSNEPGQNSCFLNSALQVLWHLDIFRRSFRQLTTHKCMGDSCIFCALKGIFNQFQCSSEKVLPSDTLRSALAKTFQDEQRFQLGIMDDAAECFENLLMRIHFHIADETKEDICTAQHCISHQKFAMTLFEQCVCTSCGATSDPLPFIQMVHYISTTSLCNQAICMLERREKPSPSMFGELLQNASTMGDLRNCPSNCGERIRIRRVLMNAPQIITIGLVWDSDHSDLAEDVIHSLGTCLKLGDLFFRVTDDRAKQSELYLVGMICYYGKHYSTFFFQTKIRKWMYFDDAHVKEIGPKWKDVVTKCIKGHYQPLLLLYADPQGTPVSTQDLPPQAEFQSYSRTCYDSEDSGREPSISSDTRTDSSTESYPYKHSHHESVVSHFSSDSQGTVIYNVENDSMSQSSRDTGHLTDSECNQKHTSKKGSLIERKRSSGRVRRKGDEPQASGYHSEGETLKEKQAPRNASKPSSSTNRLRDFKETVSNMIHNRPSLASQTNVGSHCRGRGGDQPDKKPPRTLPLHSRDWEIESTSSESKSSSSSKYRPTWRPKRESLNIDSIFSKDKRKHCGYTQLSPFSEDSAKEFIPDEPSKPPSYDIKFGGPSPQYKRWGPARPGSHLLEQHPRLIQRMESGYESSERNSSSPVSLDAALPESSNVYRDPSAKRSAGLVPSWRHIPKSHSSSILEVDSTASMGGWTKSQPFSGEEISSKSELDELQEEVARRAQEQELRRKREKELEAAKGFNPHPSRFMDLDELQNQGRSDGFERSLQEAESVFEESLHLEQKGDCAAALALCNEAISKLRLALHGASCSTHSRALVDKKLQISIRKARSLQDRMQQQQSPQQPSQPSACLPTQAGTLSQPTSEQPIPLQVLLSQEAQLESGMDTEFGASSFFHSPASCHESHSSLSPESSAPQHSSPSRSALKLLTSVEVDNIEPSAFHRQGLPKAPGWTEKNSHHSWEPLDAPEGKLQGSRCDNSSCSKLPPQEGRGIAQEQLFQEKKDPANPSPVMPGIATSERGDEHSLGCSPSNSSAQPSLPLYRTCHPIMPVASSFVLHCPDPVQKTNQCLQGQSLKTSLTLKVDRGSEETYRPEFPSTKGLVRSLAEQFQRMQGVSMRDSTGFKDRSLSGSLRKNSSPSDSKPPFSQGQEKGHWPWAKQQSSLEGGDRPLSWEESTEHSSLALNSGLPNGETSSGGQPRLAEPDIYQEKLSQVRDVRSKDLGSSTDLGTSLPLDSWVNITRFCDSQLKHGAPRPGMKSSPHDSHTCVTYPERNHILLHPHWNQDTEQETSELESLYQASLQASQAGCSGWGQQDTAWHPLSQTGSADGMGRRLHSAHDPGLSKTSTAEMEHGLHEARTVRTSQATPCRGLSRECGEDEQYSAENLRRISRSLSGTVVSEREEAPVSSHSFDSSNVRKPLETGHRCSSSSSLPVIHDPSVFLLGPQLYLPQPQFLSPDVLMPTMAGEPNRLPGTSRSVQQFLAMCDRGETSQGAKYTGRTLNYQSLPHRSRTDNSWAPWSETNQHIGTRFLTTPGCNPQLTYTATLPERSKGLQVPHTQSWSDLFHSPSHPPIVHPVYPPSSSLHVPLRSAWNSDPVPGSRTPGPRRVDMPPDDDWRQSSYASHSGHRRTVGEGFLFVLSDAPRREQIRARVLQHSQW

O=C(CCl)N1CCC(c2nc3ccccc3o2)CC1
inactive: [1] -0.0372 | [2] -0.0557 | [3] -0.397 | [4] -0.598 | [5] 0.186 | [6] 0.726 | [7] -0.746 | [8] -0.0637 | [9] -0.351 | [10] -0.154
